High-throughput results from PubChem BioAssay.
SARS PLpro yeast = SARS-CoV PLP inhibition in yeast | actives 0.19% (n = 330,000) | Potency, µM (titrated, usually from 32.9 µM), for inactives: at the top dose activity, positive = growth rescue, hits mostly activators | S. cerevisiae expressing SARS-CoV PLpro, growth rescue; calls by dose curve; note: potency is the fitted concentration of half-maximal effect; 0% is about no effect; nearly all actives have a fitted effect of over 55% in size
CHX counter = counter-screen hit for Shiga toxin inhibitors, cycloheximide; actives 12% (n = 300,000); cell reporter, cycloheximide protein synthesis inhibition counterscreen; max response, %; in the data active = max response mostly above about 13%, no sharp cut-off; inactive = mostly below about 14%; note: read at 38.3 µM for the half of the compounds with a filed dose; 0% is about no effect
Tb PYK inh = inhibitors of Trypanosoma brucei pyruvate kinase | Q57TT1 | TbPYK enzyme, Kinase-Glo Plus ATP luminescence, 45 min | Potency, µM (top dose mostly 76.8 µM), inactives show at the highest dose activity, negative = inhibition, usual class: inhibitors | actives 0.12% (n = 410,000); note: potency is the fitted concentration of half-maximal effect; % is set by controls: 0 for no effect and ±100 for the full control effect; nearly all actives have a fitted effect of over 50% in size
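Readout: single end-point luminescence (Kinase-Glo Plus, 10 min). Reaction conditions were TbPYK/substrate plus 130 uM ADP, 45 min at RT, pH 7.2 TEA buffer. No-enzyme wells served as controls, and data were normalized before concentration-response fitting.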
LmPK inh = inhibitors of Leishmania mexicana pyruvate kinase | Potency, µM (highest dose often 57.5 µM), without a hit: at the highest dose activity change, negative = inhibition, usual class: inhibitors | actives 0.37% (n = 290,000) | Q27686 | purified LmPK, Kinase-Glo ATP luminescence, 1 h; note: potency is the fitted concentration of half-maximal effect; % is set by controls: 0 for no effect and ±100 for the full control effect
Target sequence (Q27686 whole entry, looked up): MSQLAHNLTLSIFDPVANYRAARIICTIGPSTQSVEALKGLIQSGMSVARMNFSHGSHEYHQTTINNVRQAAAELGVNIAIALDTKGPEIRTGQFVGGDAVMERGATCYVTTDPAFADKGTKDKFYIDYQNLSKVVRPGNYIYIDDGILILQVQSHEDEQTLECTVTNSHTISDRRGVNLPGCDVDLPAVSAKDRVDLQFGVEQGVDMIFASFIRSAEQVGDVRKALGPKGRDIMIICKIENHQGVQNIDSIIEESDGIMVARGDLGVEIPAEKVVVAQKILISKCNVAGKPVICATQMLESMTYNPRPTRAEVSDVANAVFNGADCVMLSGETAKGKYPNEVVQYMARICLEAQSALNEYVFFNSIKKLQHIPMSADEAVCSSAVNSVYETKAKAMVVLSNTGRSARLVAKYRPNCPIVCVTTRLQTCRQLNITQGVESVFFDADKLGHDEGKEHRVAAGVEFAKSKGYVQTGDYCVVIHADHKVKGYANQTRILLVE
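ATP generated from ADP (0.1 mM) and PEP (0.5 mM) by 0.1 nM LmPK over 1 h at room temperature (pH 7.2 imidazole buffer) was detected by coupled luciferase luminescence. Values were normalized to uninhibited and no-enzyme wells.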
Shiga inhibitor = blocks Shiga toxin action in Vero cells. Vero cells, Shiga toxin protein synthesis inhibition reporter. inhibition, % at 38.7 µM. actives 9.2% (n = 290,000). AID 2315; in the data active = inhibition mostly above about 28%, no sharp cut-off; inactive = mostly below about 43%; note: 0% is about no effect
NS1 function inh = blocks influenza NS1 protein function; Potency, µM (doses to about 46.1 µM), for the others: top-dose activity, positive = more growth; actives 0.4% (n = 270,000); AID 2326; calls by dose curve; note: potency is the fitted concentration of half-maximal effect; actives are rising curves; nearly all actives have a fitted effect of over 50% in size
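Growth recovery, yeast-based: influenza A NS1 expressed in S. cerevisiae causes slow growth, and suppressors are detected by OD600. The parent strain without NS1 is used as positive control.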
* hit, by the source's call; u = inconclusive; x = no result shown; + = active, no number; [ ] = dose if it differs, or a comment. The sample as a whole holds a higher share of hits than the screen did. Unless noted, calls come from the whole dose curve; as a rule, active = well fitted curve in the direction sought with a large enough effect; inconclusive = small, poorly fitted or top-dose-only effect, or another doubt; inactive = no such curve, though single readings can be large; an effect the other way counts as inactive or inconclusive.

SMILES	SARS PLpro yeast	CHX counter	Tb PYK inh	LmPK inh	Shiga inhibitor	NS1 function inh
CCOc1ccc(C(O)c2nccn2C)cc1 (centres undefined)	-3%	42*	-4%	-9%	108*	8%
C/C(=N\NC(=S)NC1CCCCC1)c1cccs1	-4%	28*	-8%	-1%	58*	-34%
COCCN(CCOC)Cc1cc(=O)oc2cc(OC)ccc12	x	x	-1%	x	x	x
Cc1ccc(NC(=O)C2CC(=O)N(c3ccc4c(c3)OCCO4)C2)cc1S(=O)(=O)N(C)C (centres undefined)	-3%	x	-5%	x	x	x
CCOC(=O)CNC(=O)CSc1ncnc2c1cnn2-c1ccc(Cl)cc1	8%	-3	1%	-1%	-4	-4%
O=C(Nc1ccccc1)c1ccc(-c2ccccc2)s1	-1%	39*	-4%	-10%[11.5 µM]	100*	x
Cc1ccc2c(=O)c3cccc(CC(=O)O)c3oc2c1C	x	-5	x	x	20	x
CCOc1ccc(N(CC(=O)NC2CCCC2)C(=O)CCC(=O)Nc2nccs2)cc1	-2%	1	0%	-2%	-2	-3%
COc1cc(C(=O)N(C(C)C)C2CCCCC2)cc(OC)c1OC	x	x	-8%	x	x	x
Cc1cc(NC(C)c2ccccc2)n2ncc(-c3ccccc3)c2n1 (centres undefined)	-6%	44*	-11%	9%	69*	-2%
Cn1cnnc1SCC(=O)c1ccc2c(c1)OCO2	3%	-2	-5%	-7%	-5	13%
O=C(NCc1ccccc1)c1c(Cl)nc(Cl)c(Cl)c1Cl	0%	-7	-7%	1%	-13	0%
c1ccc(-c2csc(Nc3ccc4c(c3)OCCO4)n2)cc1	x	54*	6%	-19%	97*	6%
Cc1[nH]c(C)c(CN(C)C)c1CN(C)C	x	x	x	x	x	-5%
Fc1ccc(NC(=S)Nc2ccc3nccnc3c2)cc1	-1%	38*	-1%	1%	49	-2%
CCOc1cccc(/C(O)=C2/C(=O)C(=O)N(Cc3ccco3)C2c2ccncc2)c1 (centres undefined)	-15%	2	-11%	0%	-7	-4%
Cc1cc(C)nc(NC(=S)Nc2cccc(F)c2)c1	2%	3	0%	-1%	20	-6%
Cn1c(C(=O)N2CCCC(C(=O)NCCc3ccccc3)C2)cc2sccc21 (centres undefined)	-3%	18*	u	1%	61*	-12%
CCC1=C[C@@H]2CN(C1)Cc1c([nH]c3ccccc13)[C@@](C(=O)OC)(c1cc3c(cc1OC)N(C)[C@H]1[C@@](O)(C(=O)OC)[C@H](OC(C)=O)[C@]4(CC)C=CCN5CC[C@]31[C@@H]54)C2	x	-7	x	x	-3	x
O=C(O)c1ccc(-n2cccc2/C=C2/SC(=O)N(CC(=O)N3CCCC3)C2=O)cc1	2%	-3	-17%	7%	10	8%
O=C(N/N=C/c1ccncc1)c1cnccn1	-1%	9	-1%	0%	46	5%
COc1cccc(C(=O)NNC(=O)Cc2cccs2)c1	0%	-3	-3%	0%	-10	7%
COCC1CCN(C(=O)c2oc3c(F)cccc3c2C)C1 (centres undefined)	-5%	23*	2%	-1%	33*	-13%
O=C(O)Cc1sc(Nc2cccc3ccccc23)nc1-c1ccc(F)cc1	-1%	7	-5%	-10%	6	2%
Cc1ccc2oc(-c3cccc(NC(=S)NC(=O)/C=C/c4ccco4)c3)nc2c1	0%	52*	-9%	1%	69*	u
SMILES	SARS PLpro yeast	CHX counter	Tb PYK inh	LmPK inh	Shiga inhibitor	NS1 function inh
CC(CN1CCOCC1)OC(=O)c1ccc2c(c1)OCCO2 (centres undefined)	-14%	61*	0%	-6%	66*	-35%
COc1ccc(-c2c(C3C4C=CCCC4(C)C(=O)N3Cc3ccccc3)ccc3ccccc23)cc1 (centres undefined)	x	103*	x	x	+	x
O=C(Nc1ccccc1Br)C(=O)N1CCCC1	5%	40*	9%	-8%	+	-4%
Cc1cc(C)c(C(=O)Nc2ccc3c(c2)OCCO3)c(C)c1	x	x	-2%	x	x	x
CN1CCCN(S(=O)(=O)c2ccc3ccccc3c2)CC1	0%	-2	3%	1%	-6	-14%
Cc1cc(C(=O)Nc2ccc(Cl)cc2)n(-c2ccccc2)n1	-2%	19*	-11%	4%	31	-4%
CCOc1ccc(S(=O)(=O)NCC(=O)NC2CCCCC2)cc1	1%	x	-5%	x	x	x
O=C(Nc1ncc(Cc2cccc(Cl)c2)s1)c1cccs1	-6%	54*	9%	-1%	126*	-101%
COC(=O)[C@H](CC(C)C)NC(=O)c1ccc(NC[C@@H](N)CS)cc1-c1cccc2ccccc12	x	4	x	x	-4	x
COc1ccc(S(=O)(=O)N2CCCCCC2)cc1C(=O)N1CCN(c2ccccc2C)CC1	5%	x	0%	x	x	x
Cc1ccc(NC(=S)c2nc3ccccc3[nH]2)cc1	-15%	72*	-12%	u	66*	-64%
Clc1ncnc2c1oc1ccccc12	-2%	37*	-4%	-16%	+	3%
Cc1ccc(NC(=O)CN(C)C(=O)c2cccc(-n3cccc3)c2)cc1	2%	x	3%	x	x	x
c1cnc2c(OCc3nc4ccccc4[nH]3)cccc2c1	-19%	62*	7%	-6%	78*	-38%
Cc1ccc(Nc2nc(N)nc(CSc3nnc(-c4ccncc4)o3)n2)cc1	-2%	14*	-2%	1%	48*	u
CCSc1nnc(NC(=O)c2nc(S(=O)(=O)Cc3ccc(F)cc3)ncc2Cl)s1	1%	50*	1%	-10%	75*	u
CCn1c(C(=O)O)c(CC(=O)Nc2cccc(C(F)(F)F)c2)c2ccccc21	0%	-4	0%	-1%	-1	11%
COC(=O)c1ccc(/C=N/NC(=O)c2cccc(F)c2)cc1	-10%	61*	-10%	u	105*	6%
C=Cc1ccc(CSc2nc(-c3ccc(C)cc3)nc3c2Cc2c(CO)cnc(C)c2O3)cc1	x	x	0%	x	x	x
CCN(N)C(=S)Nc1ccc(F)cc1	-2%	6	-8%	-4%	-7	x
CC1=NN(C(=O)CSCc2ccccc2)C(O)(c2ccccc2)C1 (centres undefined)	0%	16	1%	1%	32	5%
N#Cc1ccc(CN2C=NS(=O)(=O)c3ccccc32)cc1	-3%	-2	-4%	0%	-9	0%
COc1cccc(NC(=O)Nc2ccccc2SC)c1	-2%	37*	-14%	u	84*	-10%
O=C(Nc1nccs1)c1ccc[nH]c1=O	3%	25*	-2%	0%	x	15%
Cc1cc(C)cc(NC(=O)Nc2ccc3c(c2)CCC3)c1	4%	-3	2%	-11%	-2	3%
CCN(CC(=O)Nc1ccc(OC)cc1)C(=O)c1ccccc1Sc1ccccc1C#N	-2%	x	-3%	x	x	x
Cc1cccnc1CNC(=O)C1(C)CCCN1CC(C)C (centres undefined)	x	x	5%	x	x	x
COc1ccc(-c2nnc(SCC(=O)c3ccc[nH]3)o2)cc1	u	36*	-2%	-11%	151*	0%
CCn1ncc(C(=O)Nc2ccc(S(=O)(=O)N3CCCC3)cc2)c1C	-3%	7	-1%	0%	9	0%
